This is an account of results in PubChem BioAssay.

Each structure is given as a SMILES string. Activity calls are given as the source filed them. Unless noted, no rule for the calls is given here.

Assay [1] in a line: compounds binding Alexa647 anti-His antibody – biochemical, small-molecule microarray, 635 nm fluorescence, artefact control for SMM control protein annotation, primary screen (AID 1128).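 Also: score merges feature fluorescence with signal-to-noise for each printed compound spot.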 Conditions: higher = more signal.
The subject of assay [2] is Human papillomavirus type 1a E7 protein (residues 1-88). Put plainly: HPV1a E7 small-molecule binders, primary screen, biochemical, small-molecule microarray, residues 1-88, 635 nm (AID 1129). Conditions: small-molecule microarray binding, fluorescence 635 nm; higher = more signal.
In assay [3] the target is Focal adhesion kinase 1 (Homo sapiens) (UniProt Q05397). Put plainly: PTK2 protein binding on printed compound slides – biochemical, small-molecule microarray, 635/667 nm fluorescence, BSA, DTT, primary screen (AID 1130).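 Also: composite of spot emission at 667 nm and signal to noise over triplicate slides.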 Conditions: 635 nm fluorescence, higher = more signal.
Assay [4] deals with Fibrinogen (Alexa647-labelled). Put plainly: Alexa647-fibrinogen binding to printed small molecules – biochemical, small-molecule microarray, 635/667 nm fluorescence, artefact control for SMM control-protein annotation, profiling panel (AID 1131).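 Also: z-score merges 667 nm fluorescence with per-spot signal-to-noise over triplicate slides.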 Conditions: fibrinogen-A647 binding fluorescence, higher = more signal.
Assay [5] has as its target Follistatin (Homo sapiens) (UniProt P19883). Put plainly: FST protein binding to printed compounds – biochemical, small-molecule microarray, 635/667 nm fluorescence, primary screen (AID 1132). As to conditions: 635 nm fluorescence, higher = more signal.
Assay [6] has as its target Fibroblast growth factor 2 (Homo sapiens) (UniProt P09038). As to the kind of experiment: basic fibroblast growth factor binding to printed compounds – biochemical, small-molecule microarray, 635/667 nm fluorescence, primary screen (AID 1133). Conditions: FGF2, fluorescence 635/667, higher = more signal.
A short description of assay [7]: JC-1 mitochondrial potential readout, lung cancer cells – cell-based, A549, JC-1 fluorescence, basal, 24 h, 100 nL, profiling panel (AID 1138).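 Also: A549 lung adenocarcinoma cells under basal conditions with no added stimulus; test concentration not given here.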 As to conditions: higher = more signal.
A further assay has as its system Lefty1. Put plainly: Lefty1 protein binding to printed compounds – biochemical, small-molecule microarray, 635/667 nm fluorescence, primary screen (AID 1139). As to conditions: fluorescence 635/667, higher = more signal.
Assay [8] has as its system wheat germ agglutinin (Triticum aestivum), Alexa647-labelled. Put plainly: Alexa647-WGA lectin binding to printed small molecules – biochemical, small-molecule microarray, 635/667 nm fluorescence, artefact control for SMM control-protein annotation, profiling panel (AID 1140).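 Also: score merges 667 nm feature emission with signal to noise over triplicate slides.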 As to conditions: WGA-A647 binding, 635 nm fluorescence, higher = more signal.
Assay [9] addresses Luciferin 4-monooxygenase (Photinus pyralis) (UniProt P08659). As to the kind of experiment: inhibition of purified Photinus pyralis luciferase – biochemical, luminescence, purified enzyme, 2006 set, primary screen (AID 1141).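 Also: cell-free assay with purified firefly luciferase at 100 ng per well in PBS; test concentration not given here.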 Conditions: purified firefly luciferase, SteadyGlo luminescence, 30 min; higher = more signal, called active from +8 up or from −8 down.
The subject of assay [10] is Wnt5a (protein binding on small-molecule microarray). Put plainly: small molecules binding Wnt5a protein – biophysical, small-molecule microarray, 635/667 nm fluorescence, primary screen (AID 1142).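 Also: fluorescence read at 667 nm with signal to noise per printed feature.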 Conditions: 635 nm fluorescence, higher = more signal.
Assay [11] is described as follows: ATP-based viability of Huh7 replicon cells – cell-based, CellTiter-Glo luminescence, basal, 48 h, cytotoxicity control for HCV replication inhibitor project, primary screen (AID 1143).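 Also: Huh7 hepatoma cells carrying a hepatitis C replication reporter with no stimulus; test concentration not given here.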 As to conditions: higher = more signal, called active from +8 up or from −8 down.
A short description of assay [12]: Pseudomonas biofilm growth suppression – PAO1 strain, BacTiter-Glo luminescence, LB-PBS, primary screen (AID 1144). As to conditions: P. aeruginosa PAO1 biofilm, 12 h, higher = more signal.
A short description of assay [13]: basal CRE-LacZ reporter activity in PC12 – cell-based, unstimulated, primary screen (AID 1145). Conditions: no forskolin, luminescence, 4.5 h, higher = more signal, called active from +8 up or from −8 down.
Assay [14] can be described thus: forskolin-driven CRE-LacZ activity in PC12 – cell-based, CRE-LacZ reporter, forskolin-stimulated, primary screen (AID 1146).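 Also: PC12 cells with 6xCRE LacZ reporter stimulated by forskolin 10 µM; beta-galactosidase reporter signal reflecting CREB driven transcription.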 As to conditions: luminescence, 4.5 h, higher = more signal, called active from +8 up or from −8 down.
Assay [15] deals with Streptavidin (Streptomyces avidinii) (UniProt P22629). As to the kind of experiment: compounds binding control protein streptavidin – biophysical, small-molecule microarray, 635/667 nm fluorescence, artefact control for SMM compound annotation, primary screen (AID 1147).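 Also: signal reflects streptavidin binding to arrayed compounds as a control protein.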 As to conditions: higher = more signal.
A short description of assay [16]: probe aInhba binding on compound microarray – biochemical, small-molecule microarray, 635/667 nm fluorescence, primary screen (AID 1148).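 Also: score merges 667nm spot fluorescence with signal-to-noise for antibody binding to printed compounds.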 As to conditions: higher = more signal.
In assay [17] the target is Torsin-1A (Homo sapiens) (UniProt O14656). Put plainly: TOR1A wild-type binding on microarray – cell lysate, small-molecule microarray, lysate, 635/667 nm, primary screen (AID 1149). Conditions: COS7 hTOR1A-WT lysate, 635 nm fluorescence, higher = more signal.
Assay [18] shares this target. As to the kind of experiment: torsin A mutant lysate binding on microarrays – cell lysate, small-molecule microarray, COS7 lysate, 635/667 nm fluorescence, primary screen (AID 1150).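 Also: score pools 667 nm emission and signal to noise measuring lysate protein binding.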 As to conditions: COS7 hTOR1A mutant lysate, 635 nm fluorescence, higher = more signal.
For assay [19], the system named is Sonic hedgehog protein (Shh). As to the kind of experiment: Sonic hedgehog microarray binding compounds – biochemical, small-molecule microarray, 635/667 nm fluorescence, primary screen (AID 1151).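 Also: Shh protein binding to compounds spotted on small-molecule microarray slides; score combines spot fluorescence intensity with signal-to-noise across triplicate slides.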 Conditions: 635 nm fluorescence, higher = more signal.

Sequence of Luciferin 4-monooxygenase (Photinus pyralis) (P08659 whole entry, looked up): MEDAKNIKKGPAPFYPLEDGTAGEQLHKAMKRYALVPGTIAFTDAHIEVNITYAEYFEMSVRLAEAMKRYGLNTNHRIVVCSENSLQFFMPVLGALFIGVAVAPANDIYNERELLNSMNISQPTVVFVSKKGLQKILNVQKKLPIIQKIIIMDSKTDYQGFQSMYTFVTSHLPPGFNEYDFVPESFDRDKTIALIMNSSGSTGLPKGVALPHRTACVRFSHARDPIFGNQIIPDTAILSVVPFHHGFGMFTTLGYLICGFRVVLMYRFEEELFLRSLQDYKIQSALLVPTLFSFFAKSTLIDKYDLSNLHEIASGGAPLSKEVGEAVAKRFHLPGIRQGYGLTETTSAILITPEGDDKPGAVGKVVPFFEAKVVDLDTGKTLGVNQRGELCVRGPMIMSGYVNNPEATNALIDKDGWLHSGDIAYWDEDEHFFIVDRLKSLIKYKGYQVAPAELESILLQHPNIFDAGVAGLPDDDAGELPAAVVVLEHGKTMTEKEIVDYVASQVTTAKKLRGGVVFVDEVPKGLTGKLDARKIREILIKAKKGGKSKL
Sequence of Torsin-1A (Homo sapiens) (O14656 whole entry, looked up): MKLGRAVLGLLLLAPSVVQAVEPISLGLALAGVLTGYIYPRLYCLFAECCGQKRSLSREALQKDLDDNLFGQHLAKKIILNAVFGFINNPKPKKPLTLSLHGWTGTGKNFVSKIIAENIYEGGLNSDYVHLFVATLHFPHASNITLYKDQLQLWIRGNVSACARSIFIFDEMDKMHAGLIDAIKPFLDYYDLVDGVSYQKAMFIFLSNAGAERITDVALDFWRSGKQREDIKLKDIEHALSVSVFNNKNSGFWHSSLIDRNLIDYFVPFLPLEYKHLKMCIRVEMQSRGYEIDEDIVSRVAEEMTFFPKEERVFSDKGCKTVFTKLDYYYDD
Sequence of Follistatin (Homo sapiens) (P19883 whole entry, looked up): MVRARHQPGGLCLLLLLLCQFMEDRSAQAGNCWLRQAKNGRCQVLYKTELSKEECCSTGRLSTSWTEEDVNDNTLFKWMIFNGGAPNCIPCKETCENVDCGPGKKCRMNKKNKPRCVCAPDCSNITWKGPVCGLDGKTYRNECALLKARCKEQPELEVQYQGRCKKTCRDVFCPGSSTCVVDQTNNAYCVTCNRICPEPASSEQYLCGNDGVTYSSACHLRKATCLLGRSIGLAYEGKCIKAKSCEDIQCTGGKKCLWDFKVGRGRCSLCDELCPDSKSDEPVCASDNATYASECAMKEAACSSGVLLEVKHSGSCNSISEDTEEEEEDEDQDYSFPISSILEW
Sequence of Streptavidin (Streptomyces avidinii) (P22629 whole entry, looked up): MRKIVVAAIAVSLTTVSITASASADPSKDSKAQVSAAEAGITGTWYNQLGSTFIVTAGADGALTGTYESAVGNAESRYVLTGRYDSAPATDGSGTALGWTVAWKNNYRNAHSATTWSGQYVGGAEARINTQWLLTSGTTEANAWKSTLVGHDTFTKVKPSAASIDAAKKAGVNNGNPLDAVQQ
Sequence of Focal adhesion kinase 1 (Homo sapiens) (Q05397 whole entry, looked up): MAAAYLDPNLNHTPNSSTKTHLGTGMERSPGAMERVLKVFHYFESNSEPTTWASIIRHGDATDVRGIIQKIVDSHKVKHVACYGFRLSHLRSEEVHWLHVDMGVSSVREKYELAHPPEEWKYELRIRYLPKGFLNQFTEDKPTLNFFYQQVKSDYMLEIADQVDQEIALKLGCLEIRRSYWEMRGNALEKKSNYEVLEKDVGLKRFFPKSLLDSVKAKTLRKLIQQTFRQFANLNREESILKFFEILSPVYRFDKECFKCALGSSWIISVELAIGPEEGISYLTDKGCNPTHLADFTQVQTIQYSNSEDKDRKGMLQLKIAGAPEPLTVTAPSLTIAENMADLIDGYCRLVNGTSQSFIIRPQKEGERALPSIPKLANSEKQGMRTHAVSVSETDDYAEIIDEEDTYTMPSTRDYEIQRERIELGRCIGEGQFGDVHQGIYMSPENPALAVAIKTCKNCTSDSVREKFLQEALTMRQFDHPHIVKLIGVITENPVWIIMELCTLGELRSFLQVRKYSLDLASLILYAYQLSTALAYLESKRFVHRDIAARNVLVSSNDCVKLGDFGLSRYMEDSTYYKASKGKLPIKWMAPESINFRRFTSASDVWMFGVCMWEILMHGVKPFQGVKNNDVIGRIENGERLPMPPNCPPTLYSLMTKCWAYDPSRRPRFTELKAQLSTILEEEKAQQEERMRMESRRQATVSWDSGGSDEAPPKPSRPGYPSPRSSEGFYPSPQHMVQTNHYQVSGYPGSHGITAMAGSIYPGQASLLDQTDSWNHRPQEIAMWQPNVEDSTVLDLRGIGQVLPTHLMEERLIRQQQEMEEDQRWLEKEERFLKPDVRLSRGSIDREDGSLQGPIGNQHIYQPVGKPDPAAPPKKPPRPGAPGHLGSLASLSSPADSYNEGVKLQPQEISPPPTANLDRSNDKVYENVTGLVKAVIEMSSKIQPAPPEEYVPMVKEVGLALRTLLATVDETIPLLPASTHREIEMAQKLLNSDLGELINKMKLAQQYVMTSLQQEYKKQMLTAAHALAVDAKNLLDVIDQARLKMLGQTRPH
Sequence of Fibroblast growth factor 2 (Homo sapiens) (P09038 whole entry, looked up): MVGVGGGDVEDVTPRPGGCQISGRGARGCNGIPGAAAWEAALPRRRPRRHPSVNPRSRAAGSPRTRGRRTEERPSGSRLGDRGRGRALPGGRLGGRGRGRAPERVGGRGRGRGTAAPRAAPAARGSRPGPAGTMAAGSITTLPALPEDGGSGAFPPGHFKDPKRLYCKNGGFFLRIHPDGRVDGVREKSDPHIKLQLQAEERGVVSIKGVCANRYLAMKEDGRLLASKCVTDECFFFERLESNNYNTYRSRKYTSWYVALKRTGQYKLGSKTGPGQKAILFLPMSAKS

In the case of `CC(C)C(=C=CC[C@@H](O)c1ccc(OCCO)cc1)C[C@@H](O)COCc1ccccc1`, the composite z-score in [1] is -0.547; in assay [2] it was 0.948; in assay [3], 0.0144; in assay [4], 0.602; in assay [5] it was 1.36; in assay [6] it was 1.46. Besides, the composite z-score was 1.58 in the assay on Lefty1; 0.225 in assay [8]; 0.13 in assay [10]; -0.0104 in assay [15]; -0.0762 in [16]; -0.372 in the assay with Torsin-1A (Homo sapiens) [17]. Also, the composite z-score with Torsin-1A (Homo sapiens) [18] was -0.208; in assay [19], 2.09. Moreover, the z-score is 0.922 in assay [7]; -1.3 (inactive) in assay [9]; -2.24 (inactive) in [11]; -0.933 (inactive) in assay [12]; 6.97 (inactive) in assay [13]; -1.23 (inactive) in assay [14].

Take `CC(C)=CCCC(C)=CC(O)C1C=CC2C(=O)N(C)C(=O)C2N1Nc1ccccc1` (stereo not given): the composite z-score came to 1.17 in assay [1]; 1.21 in [2]; 0.832 in assay [3]; 1.03 in assay [4]; 1.38 in [5]; 0.709 in assay [6]. The composite z-score in the assay with Lefty1 is 1.08; in [8] it was 1.22; in [10], 0.485; in assay [15], 1.87; in assay [16], 0.115; with Torsin-1A (Homo sapiens) [17], -0.365. Besides, the composite z-score in the assay with Torsin-1A (Homo sapiens) [18] is 0.178; in [19], 1.32. The z-score in assay [7] is 0.797; in assay [9] it was 0.15 (inactive); in assay [11] it was -2.96 (inactive); in [12], -0.545 (inactive); in [13], -0.333 (inactive); in assay [14] it was -0.465 (inactive).

On to `C=CCC(OC(C)=O)[C@@H]1[C@@H](N(Cc2ccc(-c3ccccc3)cc2)C(=O)c2cccc3ccccc23)c2cc(OCCCO)ccc2N1C(=O)c1ccc(-c2ccccc2)cc1` (stereo not given in full), for which the composite z-score in [1] was -0.722; in [2], 0.521; in [3], 0.0082; in assay [4] it was 0.56; in assay [5] it was 0.435; in assay [6] it was -0.0136. Further, the composite z-score was -0.111 in the assay with Lefty1; 0.556 in [8]; 0.0826 in assay [10]; 0.232 in assay [15]; 0.0979 in [16]; -0.0396 with Torsin-1A (Homo sapiens) [17]. Besides, the composite z-score in the assay with Torsin-1A (Homo sapiens) [18] is 0.499; in assay [19], 0.362. The z-score in assay [7] is 1.68; in assay [9] it was -0.52 (inactive); in assay [11] it was -1.6 (inactive); in assay [12], -0.915 (inactive); in assay [13], 0.6 (inactive); in assay [14], -0.531 (inactive).

For `CN1C(=O)C2C=CC(C(O)c3ccco3)N(Nc3ccccc3)C2C1=O` (stereo not given), the composite z-score in assay [1] is 1.72; in [2], 0.103; in assay [3], -0.0653; in [4], 0.822; in assay [5] it was 0.861; in assay [6], 0.33. Further, the composite z-score was 0.332 in the assay with Lefty1; 0.594 in assay [8]; 0.148 in assay [10]; 0.437 in assay [15]; -0.0131 in [16]; 0.336 with Torsin-1A (Homo sapiens) [17]. Besides, the composite z-score in the assay with Torsin-1A (Homo sapiens) [18] is -0.59; in [19], 0.59. The z-score is 0.207 in [7]; 0.0206 (inactive) in assay [9]; 1.11 (inactive) in [11]; -0.197 (inactive) in assay [12]; -0.133 (inactive) in assay [13]; 0.0834 (inactive) in assay [14].

Consider `Oc1ccc2cc[n+](Cc3sc4ccccc4c3Cl)cc2c1`, for which the composite z-score was -0.146 in [1]; -0.537 in [2]; 0.703 in assay [3]; -0.462 in [4]; 1.33 in assay [5]; 0.567 in assay [6]. Further, the composite z-score in the assay on Lefty1 was 0.506; in assay [8], 1.14; in assay [10], -0.127; in assay [15], 0.361; in assay [16], -0.12; with Torsin-1A (Homo sapiens) [17], -0.648. Further, the composite z-score is 0.11 in the assay with Torsin-1A (Homo sapiens) [18] and 1.53 in [19]. The z-score in [7] is -0.832; in assay [9], -0.226 (inactive); in [11] it was -0.683 (inactive); in assay [12], -0.521 (inactive); in assay [13], -0.374 (inactive); in assay [14] it was 0.232 (inactive).
